This passage reports growth results from PubChem BioAssay (NCI).

About 83,000 compounds went through this panel and 20% of them were active in at least one assay; those are over-represented in the sample as a whole.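 Cell lines were cultured in 96-well plates, exposed to a single compound concentration, and assessed for percent growth 48 hours later.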 Values without a mark were called inactive. Activity calls are given as the source filed them. The calls were made as follows: active = growth percent below 10; inactive = the rest.

Among the test systems are SR leukemia; RPMI-8226 leukemia; OVCAR-8 ovarian; OVCAR-5 ovarian; OVCAR-4 ovarian; SK-OV-3 ovarian; IGROV1 ovarian; OVCAR-3 ovarian; HS 578T breast; NCI/ADR-RES ovarian.
What all share (assay): NCI-60 one-dose screen, 48 h (100 = growth as untreated, 0 = no growth, -100 = all killed)
What all share (conditions): 10 µM unless noted

Regarding `COc1cc2nc(-c3ccc(C(F)(F)F)cc3)cc(OCCN3CCCCC3)c2cc1OC`, the growth is 19.2% with SR leukemia; 42.3% in the assay on RPMI-8226 leukemia; 78.2% in the assay on OVCAR-8 ovarian; 58.4% in the assay on OVCAR-5 ovarian; 81.8% with OVCAR-4 ovarian; 83.7% in the assay with SK-OV-3 ovarian. Moreover, the growth in the assay with IGROV1 ovarian was 46.5%; in the assay with OVCAR-3 ovarian, 89.7%; with HS 578T breast, 74.7%; in the assay on NCI/ADR-RES ovarian, 63.1%.

On to `CCCCCN1C=C/C(=C\C(=O)N(C)c2ccc(Oc3ccccc3)cc2)c2ccccc21`, for which the growth is 82.1% with SR leukemia; 68.6% with RPMI-8226 leukemia; 80.3% with OVCAR-8 ovarian; 92.9% with OVCAR-5 ovarian; 58.3% with OVCAR-4 ovarian; 87.3% in the assay with SK-OV-3 ovarian. The growth is 58.1% in the assay on IGROV1 ovarian, 83.6% in the assay with OVCAR-3 ovarian, 99.5% in the assay with HS 578T breast and 100% in the assay on NCI/ADR-RES ovarian.

`CC(C)(C)CC(C)(C)n1nnnc1C(NC12CC3CC(CC(C3)C1)C2)c1ccccc1` (stereo not given): the growth in the assay with SR leukemia was 80.3%; with RPMI-8226 leukemia, 68.8%; in the assay with OVCAR-8 ovarian it was 96%; in the assay with OVCAR-5 ovarian, 103%; with OVCAR-4 ovarian, 88.4%; in the assay on SK-OV-3 ovarian it was 120%. Further, the growth with IGROV1 ovarian is 87.1%; with OVCAR-3 ovarian it was 98.1%; in the assay with HS 578T breast, 99.9%; in the assay on NCI/ADR-RES ovarian, 86.1%.

Turning to `O=S(=O)(NCCCNc1nccc(-c2c(-c3cccc(F)c3)nc3sccn23)n1)c1cccc2ccccc12`, the growth in the assay with SR leukemia was 62%; with RPMI-8226 leukemia, 44.9%; in the assay with OVCAR-8 ovarian it was 38.5%; with OVCAR-5 ovarian, 80.9%; with OVCAR-4 ovarian it was 40.2%; in the assay with SK-OV-3 ovarian, 65.8%. Moreover, the growth in the assay on IGROV1 ovarian is 22.3%; with OVCAR-3 ovarian, 68.7%; with HS 578T breast it was 55.9%; in the assay with NCI/ADR-RES ovarian it was 47.1%.

On to `COc1cccc(-c2nc3occn3c2-c2ccnc(NCCCNS(=O)(=O)c3ccc(C(F)(F)F)cc3)n2)c1`, for which the growth with SR leukemia was 97.2%; with RPMI-8226 leukemia, 79.3%; in the assay with OVCAR-8 ovarian it was 87%; with OVCAR-5 ovarian, 128%; in the assay on OVCAR-4 ovarian, 76.4%; in the assay on SK-OV-3 ovarian, 81.9%. Also, the growth was 90.5% in the assay with IGROV1 ovarian, 100% with OVCAR-3 ovarian, 98.2% in the assay with HS 578T breast and 89.2% in the assay on NCI/ADR-RES ovarian.

As for `CN(C)c1ccc(Nc2c3ccccc3nc3cc(NC(=O)CCN4CCCC4)ccc23)cc1`, the growth is -19.3% (active) in the assay with SR leukemia; -35.5% (active) in the assay with RPMI-8226 leukemia; 4.51% (active) in the assay with OVCAR-8 ovarian; 11.5% with OVCAR-5 ovarian; -17.9% (active) in the assay on OVCAR-4 ovarian; 16.6% with SK-OV-3 ovarian. For the same molecule, the growth was 1.29% (active) in the assay with IGROV1 ovarian, -38.6% (active) in the assay with OVCAR-3 ovarian, 19.8% in the assay on HS 578T breast and 58.3% with NCI/ADR-RES ovarian.

`O=C(Cn1c[n+](CC(=O)c2ccc([N+](=O)[O-])cc2)c2ccccc21)Nc1cccc2cccnc12`: the growth was 61.8% in the assay with SR leukemia; 10.2% in the assay with RPMI-8226 leukemia; 93.2% in the assay on OVCAR-8 ovarian; 93.9% in the assay with OVCAR-5 ovarian; 20.4% in the assay with OVCAR-4 ovarian; 109% in the assay with SK-OV-3 ovarian. For the same molecule, the growth in the assay with IGROV1 ovarian is 71.1%; in the assay with OVCAR-3 ovarian, 38.6%; with HS 578T breast it was 74.6%; in the assay on NCI/ADR-RES ovarian, 102%.

Take `C=C1C(=O)O[C@H]2[C@H]1CC/C(COC(=O)NCc1c[nH]c3ccc(Br)cc13)=C\CC[C@@]1(C)O[C@@H]21`: the growth is 7.54% (active) in the assay on SR leukemia; -29.2% (active) with RPMI-8226 leukemia; -41.7% (active) in the assay with OVCAR-8 ovarian; -20.7% (active) with OVCAR-5 ovarian; 4.97% (active) in the assay with OVCAR-4 ovarian; 86.9% with SK-OV-3 ovarian. Further, the growth in the assay on IGROV1 ovarian was -46.8% (active); with OVCAR-3 ovarian it was -87.5% (active); in the assay with HS 578T breast, 34.3%; in the assay on NCI/ADR-RES ovarian, 43.5%.

On to `COc1cc2c(cc1OC)C(=O)/C(=C/c1cc(C)c(O)c(C)c1)S2`, for which the growth in the assay on SR leukemia is 18.7%; in the assay on RPMI-8226 leukemia it was 21.6%; in the assay on OVCAR-8 ovarian, 37%; with OVCAR-5 ovarian, 64.7%; with OVCAR-4 ovarian it was 84.7%; in the assay on SK-OV-3 ovarian, 52.1%. Moreover, the growth with IGROV1 ovarian was 35.6%; with OVCAR-3 ovarian, -5.93% (active); with HS 578T breast, 36.8%; with NCI/ADR-RES ovarian it was 15.3%.

With `Nc1nc(Nc2ccccc2SSc2ccccc2Nc2nc(N)nc(-c3cccs3)n2)nc(-c2ccsc2)n1`, the growth in the assay on SR leukemia is 31.3%; in the assay on RPMI-8226 leukemia it was 71.9%; in the assay with OVCAR-8 ovarian, 76.9%; in the assay with OVCAR-5 ovarian, 118%; with OVCAR-4 ovarian, 70.4%; in the assay with SK-OV-3 ovarian, 110%. Also, the growth in the assay with IGROV1 ovarian was 58.9%; in the assay with OVCAR-3 ovarian it was 90.4%; in the assay with HS 578T breast, 93.3%; in the assay on NCI/ADR-RES ovarian it was 4.43% (active).

`CCN(CC)CCCC(C)Nc1cc(O)cc2cccnc12` (stereo not given): the growth was 132% with SR leukemia; 97.3% with RPMI-8226 leukemia; 101% in the assay with OVCAR-8 ovarian; 105% in the assay with OVCAR-5 ovarian; 84.2% in the assay on OVCAR-4 ovarian; 119% in the assay on SK-OV-3 ovarian. Moreover, the growth with IGROV1 ovarian is 154%; in the assay with OVCAR-3 ovarian, 90.2%; in the assay with HS 578T breast, 73.9%; with NCI/ADR-RES ovarian, 102%.

Take `COc1ccc(C(=O)Cn2c(C(=O)c3ccccc3)nc3ccccc32)cc1`: the growth with SR leukemia is 13%; in the assay on RPMI-8226 leukemia it was -6.46% (active); in the assay with OVCAR-8 ovarian it was 49.3%; in the assay with OVCAR-5 ovarian it was 62%; in the assay on OVCAR-4 ovarian, 40.4%; in the assay with SK-OV-3 ovarian it was 73%. The growth is 10.1% with IGROV1 ovarian, 5.28% (active) with OVCAR-3 ovarian, -7.32% (active) with HS 578T breast and -28.3% (active) in the assay on NCI/ADR-RES ovarian.

On to `O=C(Nc1ccccc1)Nc1ccc2cc3ccc(NC(=O)Nc4ccccc4)cc3nc2c1`, for which the growth is -18.6% (active) with SR leukemia; 104% with RPMI-8226 leukemia; -23.7% (active) in the assay on OVCAR-8 ovarian; 92.4% with OVCAR-5 ovarian; -31.9% (active) in the assay with OVCAR-4 ovarian; 112% in the assay on SK-OV-3 ovarian. The growth is 51% in the assay on IGROV1 ovarian, -11.6% (active) in the assay on OVCAR-3 ovarian, -26.7% (active) in the assay with HS 578T breast and 102% in the assay with NCI/ADR-RES ovarian.
